D1 antagonist = antagonists of human D1 dopamine receptor; P21728; HEK293 TREx D1 cells, calcium flux, dopamine EC80; stronger effect = lower value; activity change, negative = inhibition, % at 10 µM; 360,000 tested, 3.2% active; AID 504652; in the data active means activity change below about -30%; further: on the % scale 0 is the no-effect control and ±100 the full control effect
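Compound effects on dopamine-evoked calcium signalling were measured in tetracycline-induced HEK293 Trex D1 cells. Dopamine at EC80 followed a 180 s compound pre-read, and fluorescence was tracked kinetically for 180 s more.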
TRHR enhancer-1 = TRH receptor (human) allosteric enhancement. TRHR cells, fluo-8 calcium fluorescence, EC20 TRH enhancement. enhancement, % at 2 µM. 360,000 tested, 0.66% active. P34981; in the data active means enhancement above about 30%; further: 0% is about no effect
Target sequence (P34981 whole entry, looked up): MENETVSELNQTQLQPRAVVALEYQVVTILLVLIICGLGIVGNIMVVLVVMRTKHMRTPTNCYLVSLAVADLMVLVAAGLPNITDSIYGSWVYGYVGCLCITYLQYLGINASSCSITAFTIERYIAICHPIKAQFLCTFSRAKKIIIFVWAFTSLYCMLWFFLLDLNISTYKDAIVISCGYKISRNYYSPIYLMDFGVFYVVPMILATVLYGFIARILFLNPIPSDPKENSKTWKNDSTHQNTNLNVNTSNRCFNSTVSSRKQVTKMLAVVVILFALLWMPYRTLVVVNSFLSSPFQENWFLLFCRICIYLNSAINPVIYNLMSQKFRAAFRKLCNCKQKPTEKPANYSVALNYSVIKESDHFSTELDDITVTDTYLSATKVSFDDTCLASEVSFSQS
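TRHR-expressing cells loaded with fluo-8 calcium dye were read kinetically (ex 480/em 530) during compound addition, then stimulated with an EC20 of TRH (10 nM final). Enhancement of the Gq-mediated intracellular calcium response was scored.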
TRHR agonist-1 = activates the human TRH receptor; P34981; TRHR cells, calcium flux fluo-8, FDSS agonist mode; activation, % at 2 µM; 360,000 tested, 0.18% active; AID 493084; in the data active means activation above about 30%; further: 0% is about no effect
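TRHR-expressing cells loaded with fluo-8 calcium dye; 23 nL library compound pin-transferred, kinetic FDSS fluorescence (Ex 480/Em 530) recorded about 180 s for agonist-induced calcium release, before a 10 nM TRH EC20 addition for potentiator mode.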
D1 agonist = human D1 receptor agonism | HEK293 T-REx D1 cells, calcium flux, agonist mode | P21728 | activation, % at 2 µM | 360,000 tested, 1% active | AID 504660; in the data active means activation above about 30%; further: 0% is about no effect
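Agonism was scored from calcium flux recorded over 180 s (1 read/s) after pintool compound addition, following a 10-cycle baseline. Cells were inducible force-coupled HEK293 TREx D1, plated overnight at 30 C and loaded with no-wash calcium dye.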
D1 PAM = enhances dopamine response at the human D1 receptor. HEK293 TREx D1 cells, calcium flux, dopamine EC20 potentiation. potentiation, % at 10 µM. 360,000 tested, 0.036% active. AID 504651; in the data active means potentiation above about 30%; further: 0% is about no effect
TRHR enhancer-2 = confirmation of human TRH receptor allosteric enhancers | 970 tested, under 10 active | activity change, negative = inhibition, % at 46.1 µM | TRH receptor cell assay, enhancer confirmation qHTS | shares compounds with TRHR enhancer-1;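 further: compound effect scored on response to added TRH at EC20 of 10 nM; 0% is about no effect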
TRHR agonist-2 = human TRH receptor agonism confirmation; AID 493078; shares compounds with TRHR enhancer-1; TRHR-expressing cells, agonist activation read-out; 970 tested, 8% active; Potency, µM (titrated, usually from 46.1 µM), for the others: at the highest dose activation, usual class: activators; further: potency means the concentration at half of the fitted maximal effect; 0% is about no effect; nearly all actives have a fitted effect of over 75% in size
* hit, by the source's call. Only some compounds are listed: those with a hit (about 4.7% of all), similar ones and a draw of the others. Unless noted, the call rests on the fitted dose curve; in most records, active means well fitted curve in the direction sought with a large enough effect; inconclusive means small, poorly fitted or top-dose-only effect, or another doubt; inactive means no such curve, though single readings can be large; an effect the other way counts as inactive or inconclusive.

C=CCc1cc(C=O)cc(OCC)c1OCc1ccc(Cl)cc1 was read as D1 antagonist 9.5, TRHR enhancer-1 45.2*, TRHR agonist-1 0.1, D1 agonist 6.0, D1 PAM 2.0, TRHR enhancer-2 -2.9 and TRHR agonist-2 1.2%.
CCOCC(=O)Nc1cc(C(=O)OC)ccc1C(=O)OC was read as D1 antagonist -19.0, TRHR enhancer-1 -0.2, TRHR agonist-1 -0.7, D1 agonist -0.2 and D1 PAM -9.9.
For CN1OCC(S(=O)(=O)c2ccccc2)C1c1ccccc1 (stereo not given) the results were D1 antagonist -9.5, TRHR enhancer-1 44.2*, TRHR agonist-1 0.3, D1 agonist 1.9, D1 PAM 0.1, TRHR enhancer-2 8.1 and TRHR agonist-2 2.7%.
For COc1ccc(Cn2nnnc2CN(CCCN2CCOCC2)Cc2cc3cc(OC)ccc3[nH]c2=O)cc1 the results were D1 antagonist 0.8, TRHR enhancer-1 42.8*, TRHR agonist-1 0.4, D1 agonist 2.8, D1 PAM -3.4, TRHR enhancer-2 8.4 and TRHR agonist-2 -0.5%.
For CCCCN(CCCC)CCNC(=O)Cn1nc(CC)n2c(cc3sccc32)c1=O the results were D1 antagonist -15.0, TRHR enhancer-1 -2.6, TRHR agonist-1 0.6, D1 agonist 0.8 and D1 PAM -3.2.
For COc1cc(OC)cc(C(=O)NC(=S)N2CCCCCC2)c1 the results were D1 antagonist -3.4, TRHR enhancer-1 2.6, TRHR agonist-1 -0.2, D1 agonist 2.1 and D1 PAM -1.1.
Screening Cc1ccc(NC(=S)NNC(=O)Cn2nc([N+](=O)[O-])cc2C)cc1 returned D1 antagonist -4.9, TRHR enhancer-1 2.1, TRHR agonist-1 -0.5, D1 agonist 1.7 and D1 PAM -6.8.
CCOC(=O)c1cc(CC)sc1NC(=O)COC(=O)c1ccccn1 was read as D1 antagonist 12.3, TRHR enhancer-1 3.1, TRHR agonist-1 35.7*, D1 agonist 4.2, D1 PAM 5.0, TRHR enhancer-2 6.3 and TRHR agonist-2 1.4%.
For COc1ccc(Br)cc1S(=O)(=O)N1CCOCC1 the results were D1 antagonist -10.0, TRHR enhancer-1 -2.0, TRHR agonist-1 1.0, D1 agonist 2.4 and D1 PAM -0.5.
CCN(CC)c1ccc(CN2CCC(C(=O)NCc3ccc(C)cc3)CC2)cc1 was read as D1 antagonist -7.4, TRHR enhancer-1 44.8*, TRHR agonist-1 -0.4, D1 agonist 6.6, D1 PAM -2.5, TRHR enhancer-2 9.2 and TRHR agonist-2 2.2%.
`O=C(N/N=C\c1c(O)ccc2ccccc12)c1ccc(S(=O)(=O)N2CCCCC2)cc1` gave D1 antagonist -7.7, TRHR enhancer-1 26.2, TRHR agonist-1 60.1*, D1 agonist 51.9*, D1 PAM -8.7, TRHR enhancer-2 inconclusive and TRHR agonist-2 18.4µM*.
`COc1ccc(C(=O)N2CC(=O)Nc3ccc(F)cc3C2c2ccc(F)cc2)c(OC)c1` (stereo not given) gave D1 antagonist 6.4, TRHR enhancer-1 -0.6, TRHR agonist-1 2.4, D1 agonist 11.3 and D1 PAM 0.5.
For Cn1cc(S(=O)(=O)N2CCOCC2)cc1C(=O)Nc1ccc(Cl)c(C(F)(F)F)c1 the results were D1 antagonist 3.2, TRHR enhancer-1 13.5, TRHR agonist-1 -0.2, D1 agonist 9.0 and D1 PAM -0.3.
`Nc1nc2ccccc2n1CCOc1ccc(Cl)cc1` gave D1 antagonist -4.3, TRHR enhancer-1 9.1, TRHR agonist-1 0.7, D1 agonist 11.3 and D1 PAM -14.7.
`COC(=O)Cc1ccc(NC(=S)N2CCN(C)CC2)cc1` gave D1 antagonist 0.7, TRHR enhancer-1 -3.8, TRHR agonist-1 0.9, D1 agonist 2.0 and D1 PAM -0.2.
COc1ccc(C)cc1NC(=O)NCCC1=CCCCC1 was read as D1 antagonist 2.4, TRHR enhancer-1 43.4*, TRHR agonist-1 -0.5, D1 agonist 1.2, D1 PAM 4.1, TRHR enhancer-2 -1.3 and TRHR agonist-2 1.9%.
`O=S(=O)(Nc1ncnc2c1oc1ccccc12)c1ccc(Cl)s1` gave D1 antagonist 8.9, TRHR enhancer-1 50.7*, TRHR agonist-1 -0.1, D1 agonist -0.6, D1 PAM 3.0, TRHR enhancer-2 -7.6 and TRHR agonist-2 4.8%.
For Clc1ccc2nc3c4ccccc4cnn3c2c1 the results were D1 antagonist -4.8, TRHR enhancer-1 0.0, TRHR agonist-1 -1.0, D1 agonist 0.7 and D1 PAM -8.8.
For CCCC1CCC(C(=O)Nn2c(C)nc3ccccc3c2=O)CC1 (stereo not given) the results were D1 antagonist 0.0, TRHR enhancer-1 44.8*, TRHR agonist-1 0.0, D1 agonist -1.2, D1 PAM -4.2, TRHR enhancer-2 -0.5 and TRHR agonist-2 -0.4%.
For O=C(CCn1c(=O)c2cccn2c2ccc(F)cc21)NCCc1ccccc1Cl the results were D1 antagonist 8.8, TRHR enhancer-1 1.1, TRHR agonist-1 0.0, D1 agonist 0.1 and D1 PAM -1.6.
Screening CCc1nc(-c2ccccc2)cc(=O)[nH]1 returned D1 antagonist 37.6, TRHR enhancer-1 -4.8, TRHR agonist-1 -0.1, D1 agonist -0.6 and D1 PAM -0.6.
`COc1cccc(N(C(=O)c2snc(C(N)=O)c2N)C(C(=O)NCC2CCCO2)c2ccc(F)cc2)c1` (stereo not given) gave D1 antagonist -1.8, TRHR enhancer-1 -1.9, TRHR agonist-1 0.4 and D1 agonist 4.1.
`C[n+]1cn(CC(O)COCc2ccccc2)c2ccccc21` (stereo not given) gave D1 antagonist 2.6, TRHR enhancer-1 52.6*, TRHR agonist-1 0.6, D1 agonist 1.7, D1 PAM 2.4, TRHR enhancer-2 -3.8 and TRHR agonist-2 -0.5%.
O=C(CC1C(=O)N(c2ccc(F)cc2)C(=O)N1Cc1ccc2c(c1)OCO2)Nc1ccc(Cl)cc1 (stereo not given) was read as D1 antagonist -11.9, TRHR enhancer-1 -0.1, TRHR agonist-1 1.4, D1 agonist 4.6 and D1 PAM -0.1.
For C=C(C)CSc1nnc2n(N)c(=O)c3ccccc3n12 the results were D1 antagonist -19.5, TRHR enhancer-1 -2.7, TRHR agonist-1 -0.4, D1 agonist 0.8 and D1 PAM 14.6.
`O=C(O)c1cccc(-c2ccc(/C=c3/sc4nc5ccccc5n4c3=O)o2)c1` gave D1 antagonist -17.5, TRHR enhancer-1 -4.7, TRHR agonist-1 29.9, D1 agonist 39.4*, D1 PAM -10.4, TRHR enhancer-2 -6.6 and TRHR agonist-2 inconclusive.
